Assay [1] can be described thus: qHTS assay to identify small molecule antagonists of the androgen receptor (AR) signaling pathway using the MDA cell line in the presence of 0.5 nM R1881 - cell viability counter screen (AID 1259242). Further: nearly all actives have a fitted effect of over 45% in size. In short, it runs like this: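 R1881 at 0.5 nM final stimulated MDA-kb2 cells during 16 hr compound treatment at 37C. Cytotoxicity read: CellTiter-Fluor fluorescence after 30 min.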
(Quantitative high-throughput screening tests each substance at several concentrations.)

Assay [2] is described as follows: qHTS assay to identify small molecule HDAC inhibitors (AID 1259364).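 Further: wild-type HCT-116 cells with endogenous class I/II HDAC activity; top concentration of the series differs between compounds; nearly all actives have a fitted effect of over 45% in size.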 The essentials:
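Relative class I and II HDAC activity is taken from the luminogenic signal in HCT-116 cells, with compound exposure 2 hr and reagent development 30 min at room temperature.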

The nature of assay [3]: qHTS assay to identify small molecule HDAC inhibitors - cell viability counter screen (AID 1259365). Further: series mostly up to about 92 µM; nearly all actives have a fitted effect of over 50% in size. The essentials: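 HCT-116 (wild type), 1,500 cells/well, overnight 37C/5% CO2; compound in DMSO 2hr; CellTiter-Glo 30min RT; luminescence read.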
Assay [4] can be described thus: qHTS assay to identify small molecule agonists of the sonic hedgehog signaling (Shh) pathway - cell viability counter screen (AID 1259366). Further: nearly all actives have a fitted effect of over 50% in size. The essentials:
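CellTiter-Fluor fluorescence read-out, 1 hr at 37C, added after 23hr compound exposure. Cells: 3T3 Gli1-Luc, an NIH/3T3 clone with stably integrated Gli1-Luc reporter, plated 4hr before compound.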

The nature of assay [5]: qHTS assay to identify small molecule antagonists of the sonic hedgehog signaling (Shh) pathway - cell viability counter screen (AID 1259367). Further: nearly all actives have a fitted effect of over 55% in size. Further: potency means the concentration at half of the fitted maximal effect. In short, it runs like this:
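Cells: 3T3 Gli1-Luc, 2,000/well, 4 hr pre-incubation. Compounds in DMSO, then conditioned medium. Incubation 24 hr, 37C, 5% CO2. CellTiter-Fluor at 23 hr, 1 hr, fluorescence.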

Assay [6] in a line: qHTS assay to identify small molecule agonists of the sonic hedgehog signaling (Shh) pathway (AID 1259368; calls by dose curve;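 further: NIH/3T3-derived 3T3Gli1-Luc cells carrying a stable Gli1-driven firefly luciferase reporter; series mostly up to about 92 µM; nearly all actives have a fitted effect of over 15% in size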). The essentials:
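Mouse fibroblast (NIH/3T3) reporter cells with stably integrated Gli1-Luc were treated 24 hr with compound; firefly luciferase luminescence served as the read-out.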

The nature of assay [7]: qHTS assay to identify small molecule agonists of the androgen receptor (AR) signaling pathway in the presence of an antagonist - cell viability counter screen (AID 1259379). Further: nearly all actives have a fitted effect of over 25% in size. Further: potency means the concentration at half of the fitted maximal effect. The essentials:
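A CellTiter-Fluor read-out measured viability of MDA-kb2 reporter cells (MMTV promoter with AR and GR response elements). Treatment: nilutamide 3.0uM final with compounds at 15 concentrations, 16 hr, 37C, 0% CO2.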

Assay [8] can be described thus: qHTS assay to identify small molecule antagonists of the estrogen receptor beta (ER-beta) signaling pathway - cell viability counter screen (AID 1259382). Further: series mostly up to about 92 µM; nearly all actives have a fitted effect of over 55% in size. In short, it runs like this: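 Agonist-stimulated (1nM E2) ER-beta-UAS-bla HEK293T cells are incubated with library compounds for 16 hr at 37C. Cell viability is then assessed in the reporter-assay wells by adding CellTiter-Glo and reading luminescence after 30 min.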

Assay [9] addresses Estrogen receptor (Homo sapiens) (UniProt P03372). The experiment in a line: qHTS assay to identify small molecule agonists of the estrogen receptor alpha (ER-alpha) signaling pathway in the presence of an antagonist (AID 1259383; calls by dose curve; further: top concentration of the series differs between compounds; nearly all actives have a fitted effect of over 15% in size). The essentials:
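Using VM7Luc4E2 cells seeded 24hr before treatment, antagonist ICI-182,780 (10.0nM final) was added, followed by compounds at 15 concentrations. Plates incubated 22hr; ONE-Glo luminescence quantified reporter activity.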

A short description of assay [10]: qHTS assay to identify small molecule agonists of the estrogen receptor alpha (ER-alpha) signaling pathway in the presence of an antagonist - cell viability counter screen (AID 1259386).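 Further: series mostly up to about 92 µM; cells exposed to compounds for 22 h at 37 °C before the viability read; nearly all actives have a fitted effect of over 30% in size.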 The essentials:
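ICI-182,780 at 10.0nM final accompanies the compound titration (15 concentrations, 22hr, 37C) on VM7Luc4E2 cells. The CellTiter-Fluor fluorescence readout runs in the same wells as the luciferase assay.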

Assay [11] can be described thus: qHTS assay to identify small molecule antagonists of the sonic hedgehog signaling (Shh) pathway (AID 1259369; calls by dose curve; further: nearly all actives have a fitted effect of over 45% in size; further: potency means the concentration at half of the fitted maximal effect). The essentials: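 Conditioned medium drives Shh signalling in 3T3Gli1-Luc cells; compounds in DMSO co-applied, 24hr at 37 C, then luciferase luminescence.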
Assay [12] in a line: qHTS assay to identify small molecule agonists of the estrogen receptor beta (ER-beta) signaling pathway - cell viability counter screen (AID 1259380). Further: nearly all actives have a fitted effect of over 30% in size. Further: potency means the concentration at half of the fitted maximal effect. The essentials: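 Cells used were ER-beta-UAS-bla HEK293T in medium with 2% charcoal-stripped FBS. They were treated for 16 hr at 37C. Viability came from CellTiter-Glo luminescence.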
Assay [13] is described as follows: qHTS assay to identify small molecule agonists or antagonists of the thyroid stimulating hormone receptor (TSHR) signaling pathway - wild type cell line counter screen (AID 1259384; calls by dose curve). The essentials: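 Counter screen in untransfected Hek293: compounds (15-point titration, triplicate) plus phosphodiesterase inhibitor Ro20-1724 added after 18 h plating; 30 min RT. Intracellular cAMP via competitive d2/cryptate immunoassay, 1 h incubation.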

Assay [14] concerns the target Thyrotropin receptor (Homo sapiens) (UniProt P16473). The experiment in a line: qHTS assay to identify small molecule antagonists of the thyroid stimulating hormone receptor (TSHR) signaling pathway (AID 1259385; calls by dose curve; further: nearly all actives have a fitted effect of over 20% in size). In short, it runs like this:
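Antagonist mode: compound-treated TSHR-expressing HEK293 cells were stimulated with 1.5 ng/mL TSH (final) in presence of Ro20-1724 for 30 min at RT. HTRF cAMP detection after 1 h; each compound tested at 15 concentrations, triplicate.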

Assay [15] deals with Estrogen receptor (Homo sapiens) (UniProt P03372). As to the kind of experiment: qHTS assay to identify small molecule antagonists of the estrogen receptor alpha (ER-alpha) signaling pathway using the BG1 cell line in the presence of 0.1 nM 17-beta-estradiol (AID 1259244). Further: potency means the concentration at half of the fitted maximal effect; nearly all actives have a fitted effect of over 50% in size. The essentials:
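VM7Luc4E2; 4xERE-luciferase; 0.1 nM E2 final; 22 h co-incubation, 37C; ONE-Glo luminescence after 30 min at room temperature.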

In assay [16] the target is Estrogen receptor beta (Homo sapiens) (UniProt Q92731). The experiment in a line: qHTS assay to identify small molecule agonists of the estrogen receptor beta (ER-beta) signaling pathway (AID 1259377; active means well fitted activation curve with a large enough effect in the signal ratio in the repeat runs, not every such curve was filed as active; the % refers to the signal ratio). In short, it runs like this: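 Beta-lactamase reporter readout: fluorescence of LiveBLAzer B/G FRET substrate after 2 h at room temperature, following 16 h compound treatment of ER-beta-UAS-bla HEK293T cells at 37C in 2% charcoal-stripped FBS medium.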

For assay [17] the target is unchanged. As to the kind of experiment: qHTS assay to identify small molecule antagonists of the estrogen receptor beta (ER-beta) signaling pathway (AID 1259378; active means well fitted inhibition curve with a large enough effect in the signal ratio in the repeat runs, not every such curve was filed as active; the % refers to the signal ratio). In short, it runs like this: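 Antagonist mode: compounds added to beta-lactamase reporter HEK293T ER-beta-UAS cells stimulated with E2 (1nM final), 16 hr at 37C. LiveBLAzer B/G FRET substrate, 2 hours room temperature, fluorescence read-out.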

Molecules are shown by their SMILES. Unmarked numbers belong to inactive results. Results filed as inconclusive are left out. Active and inactive are the calls of the source. Unless noted, the call rests on the fitted dose curve; in most records, active means well fitted curve in the direction sought with a large enough effect in the repeat runs; inconclusive means weak or mixed curves; inactive means no such curve, though single readings can be large; an effect the other way counts as inactive or inconclusive.

Sequence of Estrogen receptor beta (Homo sapiens) (Q92731 whole entry, looked up): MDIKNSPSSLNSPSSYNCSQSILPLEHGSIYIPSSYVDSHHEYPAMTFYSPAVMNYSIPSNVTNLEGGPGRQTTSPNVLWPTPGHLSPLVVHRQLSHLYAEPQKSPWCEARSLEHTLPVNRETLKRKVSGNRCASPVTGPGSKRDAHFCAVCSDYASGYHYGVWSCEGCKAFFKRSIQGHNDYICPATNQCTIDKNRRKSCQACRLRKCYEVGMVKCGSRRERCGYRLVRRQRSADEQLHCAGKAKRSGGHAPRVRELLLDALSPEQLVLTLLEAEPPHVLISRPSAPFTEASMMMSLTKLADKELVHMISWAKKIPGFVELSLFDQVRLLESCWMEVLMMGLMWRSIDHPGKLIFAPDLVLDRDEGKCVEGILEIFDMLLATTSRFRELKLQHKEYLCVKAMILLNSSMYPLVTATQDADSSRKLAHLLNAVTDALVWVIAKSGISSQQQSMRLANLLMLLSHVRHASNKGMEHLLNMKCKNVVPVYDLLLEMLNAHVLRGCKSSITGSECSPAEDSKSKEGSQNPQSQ
Sequence of Thyrotropin receptor (Homo sapiens) (P16473 whole entry, looked up): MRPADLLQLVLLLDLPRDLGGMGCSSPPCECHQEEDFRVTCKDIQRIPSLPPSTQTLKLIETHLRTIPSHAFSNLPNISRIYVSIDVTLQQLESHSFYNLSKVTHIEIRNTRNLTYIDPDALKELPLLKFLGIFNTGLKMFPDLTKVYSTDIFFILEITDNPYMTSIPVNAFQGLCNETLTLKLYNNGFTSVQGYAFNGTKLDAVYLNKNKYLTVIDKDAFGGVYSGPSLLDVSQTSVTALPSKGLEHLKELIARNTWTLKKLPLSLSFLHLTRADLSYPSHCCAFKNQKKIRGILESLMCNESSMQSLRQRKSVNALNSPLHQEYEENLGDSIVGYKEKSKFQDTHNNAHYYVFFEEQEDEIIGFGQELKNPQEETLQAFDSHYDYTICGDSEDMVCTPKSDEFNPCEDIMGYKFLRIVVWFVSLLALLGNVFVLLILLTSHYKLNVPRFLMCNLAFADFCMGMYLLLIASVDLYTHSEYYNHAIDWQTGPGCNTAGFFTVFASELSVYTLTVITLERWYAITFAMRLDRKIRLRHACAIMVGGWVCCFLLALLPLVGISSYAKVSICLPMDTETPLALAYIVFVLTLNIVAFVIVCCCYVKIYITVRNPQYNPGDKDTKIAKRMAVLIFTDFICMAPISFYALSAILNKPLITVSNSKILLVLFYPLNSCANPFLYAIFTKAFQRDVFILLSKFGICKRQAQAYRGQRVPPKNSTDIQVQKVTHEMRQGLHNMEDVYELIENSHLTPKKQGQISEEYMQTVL
Sequence of Estrogen receptor (Homo sapiens) (P03372 whole entry, looked up): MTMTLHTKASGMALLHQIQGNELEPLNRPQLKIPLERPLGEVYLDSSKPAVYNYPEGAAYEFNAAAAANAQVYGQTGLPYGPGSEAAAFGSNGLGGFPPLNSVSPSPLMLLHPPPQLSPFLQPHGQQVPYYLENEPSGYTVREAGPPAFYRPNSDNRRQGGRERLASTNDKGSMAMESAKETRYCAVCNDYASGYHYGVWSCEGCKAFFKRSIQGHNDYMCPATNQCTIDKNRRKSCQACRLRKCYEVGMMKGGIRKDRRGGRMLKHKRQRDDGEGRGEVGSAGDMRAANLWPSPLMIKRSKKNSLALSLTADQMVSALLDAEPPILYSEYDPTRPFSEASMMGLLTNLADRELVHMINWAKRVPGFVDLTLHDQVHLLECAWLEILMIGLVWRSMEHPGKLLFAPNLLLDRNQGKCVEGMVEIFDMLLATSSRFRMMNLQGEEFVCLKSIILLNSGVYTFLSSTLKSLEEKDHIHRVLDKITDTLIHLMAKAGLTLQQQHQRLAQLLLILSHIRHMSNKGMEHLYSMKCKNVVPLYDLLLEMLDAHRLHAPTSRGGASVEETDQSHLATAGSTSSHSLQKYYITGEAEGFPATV

On to `CCc1cc(Cl)c(OC)c(C(=O)NC[C@@H]2CCCN2CC)c1O`, for which the outcome in assay [1], in assay [3] and in assay [8] was inactive. For the same compound, the Potency result in assay [2], in [4], in [5], in [6], in assay [7] and in assay [9] was “inactive” each time. In assay [10], the Potency entry is “inactive”.

On to `O=C(O)C(=O)Cc1c[nH]c2ccccc12`, for which the outcome in assay [1], in assay [8] and in assay [13] was inactive. In addition, the Potency result in assay [2], in assay [4], in [5], in assay [6], in assay [11] and in assay [7] was “inactive” each time. Also, the Potency entry in [12], in assay [9], in assay [14] and in assay [10] was “inactive” throughout.

Turning to `CCOc1ccccc1N`, the Potency in assay [15] was 30.4 µM (active); in assay [7], 54.1 µM (active). Moreover, the Potency entry in assay [2], in assay [4], in assay [5], in assay [6], in assay [11] and in assay [9] was “inactive” each time. In addition, the compound was classed as inactive in [3] and in assay [13].

As for `O=C1CCC(C2CCCCC2)CC1`, the outcome in [1], in assay [16], in assay [8] and in assay [13] was inactive. Moreover, the Potency entry in assay [2], in assay [4], in assay [5], in assay [6], in [11] and in [17] was “inactive” throughout. The Potency result in assay [7], in [12], in assay [14] and in assay [10] was “inactive” throughout.

Take `CC(C)=CCCC(C)CCOC=O` (configuration not stated): the outcome in [1], in [8] and in assay [13] was inactive. Moreover, the Potency entry in [2], in assay [4], in [6], in [7], in assay [12] and in [14] was “inactive” each time. Further, in assay [10], the Potency entry is “inactive”. Further, the Potency in assay [11] is 34.4 µM (active).

On to `Cc1cn([C@@H]2O[C@H](CO)[C@@H](O)[C@@H]2F)c(=O)[nH]c1=O`, for which the result in assay [1], in assay [16] and in assay [8] was inactive. The Potency result in assay [2], in assay [4], in assay [5], in [6], in assay [11] and in assay [7] was “inactive” each time. In addition, the Potency result in assay [12] and in [10] was “inactive” throughout.

For the compound `COC(=O)N[C@H](C(=O)N[C@@H](Cc1ccccc1)[C@@H](O)CN(Cc1ccc(-c2ccccn2)cc1)NC(=O)[C@@H](NC(=O)OC)C(C)(C)C)C(C)(C)C`, the result in [1], in [3], in [8] and in assay [13] was inactive. The Potency entry in assay [2], in assay [6], in [17], in [7], in assay [12] and in assay [9] was “inactive” throughout. For the same compound, the Potency entry in [14] and in assay [10] was “inactive” throughout.

On to `C=CC1CO1` (configuration not stated), for which the outcome in assay [1], in assay [3] and in assay [8] was inactive. The Potency result in assay [2], in assay [4], in assay [5], in assay [6], in assay [11] and in [7] was “inactive” throughout. Moreover, the Potency entry in [14] and in [10] was “inactive” each time.

As for `Nc1ccc2ccccc2c1S(=O)(=O)O`, the outcome in [1], in [3] and in assay [8] was inactive. Further, the Potency result in assay [2], in [4], in assay [5], in [11], in [7] and in assay [12] was “inactive” throughout. In addition, the Potency result in assay [14] and in assay [10] was “inactive” in each case.

With `COc1cc2c(cc1N)oc1ccccc12`, the outcome in assay [1], in assay [3] and in assay [8] was inactive. Further, the results for the Potency in assay [5] and in assay [11] were 62.4 µM (active) and 27.9 µM (active), respectively. Also, the Potency entry in assay [6], in [17], in assay [7], in assay [12] and in assay [10] was “inactive” throughout.

As to `CN(C)CCOc1ccccc1Cc1ccccc1`, the outcome in assay [1], in assay [16] and in [13] was inactive. Also, the Potency entry in assay [2], in assay [4], in assay [5], in assay [6], in [7] and in assay [10] was “inactive” throughout. In addition, in assay [12], the Potency is 26.6 µM (active).

Regarding `O=Cc1ccc(F)c(Br)c1`, the result in assay [1], in assay [3], in assay [8] and in [13] was inactive. Further, the Potency result in [2], in assay [4], in assay [5], in assay [6], in assay [11] and in [7] was “inactive” in each case. The Potency entry in assay [9], in assay [14] and in assay [10] was “inactive” throughout.

As for `CCCCCCCCCCCCOCCOS(=O)(=O)O`, the outcome in assay [1], in assay [3] and in [13] was inactive. For the same compound, the Potency entry in [2], in assay [4], in assay [5], in assay [6], in [11] and in assay [7] was “inactive” throughout. Also, the Potency result in [9] and in [10] was “inactive” throughout. Further, the Potency in [12] is 48.6 µM (active).

For the compound `CC1(C)C(=O)N(Cl)C(=O)N1Br`, the outcome in [1], in assay [3] and in assay [8] was inactive. In addition, the Potency entry in assay [2], in assay [4], in assay [5], in assay [6], in [11] and in [7] was “inactive” throughout. Also, the Potency entry in assay [12] and in assay [10] was “inactive” each time.

In the case of `O=C1CCCCCCCCCCC(=O)OCCO1`, the outcome in assay [1], in assay [16], in assay [8] and in assay [13] was inactive. For the same compound, the Potency result in assay [2], in assay [4], in assay [5], in assay [6], in [17] and in assay [7] was “inactive” throughout. Moreover, the Potency entry in [12], in assay [9], in assay [14] and in assay [10] was “inactive” throughout.

For `Cc1ccc([N+](=O)[O-])cc1Cl`, the result in assay [1], in assay [3], in [16], in [8] and in assay [13] was inactive. Moreover, the Potency entry in [2], in assay [4], in [5], in assay [6], in [17] and in assay [7] was “inactive” each time. Further, the Potency entry in assay [12], in assay [14] and in assay [10] was “inactive” throughout.

The values above are taken from PubChem BioAssay (Tox21).
